Most compounds without a hit are left out; they make up all but 0.93% or so of the library.
PKM2 activator = qHTS Assay for Activators of Human Muscle isoform 2 Pyruvate Kinase; Potency, µM (top dose mostly 57.5 µM), for the others: at the top dose activation, actives largely listed as activators; purified PKM2, Kinase-Glo ATP luminescence, activation; response scale: 0% is enzyme alone, no compound; hit rate 0.34% among 260,000; Pyruvate kinase PKM (Homo sapiens), P14618; active means well fitted activation curve with a large enough effect; inconclusive means small, poorly fitted or top-dose-only effect; inactive means no such curve, though single readings can be large or run the other way; further: potency means the concentration at half of the fitted maximal effect; nearly all actives have a fitted effect of over 55% in size
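Kinase-Glo luminescence reports ATP generated from ADP (0.1 mM) and PEP (0.5 mM) by purified hPK-M2 after 1 h at room temperature, pH 7.2 imidazole buffer; intermediate enzyme activity allows detecting inhibitors and activators.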
MBNL1 CUG block = qHTS Assay for Inhibitors of MBNL1-poly(CUG) RNA binding; Muscleblind-like protein 1 (Homo sapiens), Q9NR56; TR-FRET MBNL1-His/biotin-(CUG)12 binding, 665/545 ratio; Potency, µM (highest dose often 57.5 µM), without a hit: at the highest dose activity change, negative = inhibition, usual class: inhibitors; hit rate 0.036% among 280,000; active means well fitted inhibition curve with a large enough effect in the signal ratio, with a control signal flat, not every such curve was filed as active; inconclusive means small, poorly fitted or top-dose-only effect, or effect the other way, or a change in a side signal; inactive means no such curve, though single readings can be large or run the other way; the % refers to the signal ratio; further: potency means the concentration at half of the fitted maximal effect
Target sequence (Q9NR56 whole entry, looked up): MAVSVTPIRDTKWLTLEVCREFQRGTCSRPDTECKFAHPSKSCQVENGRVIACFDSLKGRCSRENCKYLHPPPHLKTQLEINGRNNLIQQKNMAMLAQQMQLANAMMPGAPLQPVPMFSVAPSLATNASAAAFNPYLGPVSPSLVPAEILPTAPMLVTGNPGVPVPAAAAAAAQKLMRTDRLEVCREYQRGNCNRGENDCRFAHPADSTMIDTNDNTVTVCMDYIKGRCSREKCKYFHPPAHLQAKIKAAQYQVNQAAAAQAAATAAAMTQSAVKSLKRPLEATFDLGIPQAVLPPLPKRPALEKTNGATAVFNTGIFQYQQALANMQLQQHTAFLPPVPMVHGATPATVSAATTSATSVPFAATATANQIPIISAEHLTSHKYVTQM
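Ratiometric TR-FRET (665 over 545 nm, excitation 340 nm) tracks disruption of MBNL1-His/biotin-(CUG)12 complex after 60 min at room temperature, with compounds at 92 nM to 58 uM final.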
Six1-Eya2 blk = qHTS Assay for Inhibitors of the Six1/Eya2 Interaction; Homeobox protein SIX1 (Homo sapiens) + Protein phosphatase EYA2 (Homo sapiens), …; AlphaScreen GST-Six1/His-Eya2 binding, biochemical; stronger effect = lower value; activity change, % (concentration not given with the values); hit rate 0.56% among 360,000; AID 651725, 2012
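Compounds are tested against tagged Six1 and Eya2 proteins bridged by glutathione donor and nickel acceptor beads; after a one-hour incubation at 37 °C without light, AlphaScreen emission is recorded.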
CtBP-E1A inh = qHTS Assay for Inhibitors of the CtBP/E1A Interaction. AlphaScreen GST-E1A/His-CtBP binding, 1536-well; stronger effect = lower value. activity change, % (no concentration beside the values). hit rate 0.49% among 340,000. AID 651724, 2012
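Steps: dispense buffer (Tris pH 8.0, NaCl 300 mM, TCEP 1 mM, BSA, Tween 20); add 5X protein mix (GST-E1A, His-CtBP, 125 nM each); pin 23 nL compound; 2 h at 37 °C, dark; add 5X beads (50 ug/mL); 1 h; read.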
* hit, by the source's call; ? = inconclusive; nt = no result given; [ ] = remark or other dose. Unless noted, no stated cut-off is given here; in the data, active means activity change below about -65%; inconclusive means mostly about -30% to -63%; inactive means weaker than that. On the % scale 0 is the no-effect control and ±100 the full control effect.

SMILES	PKM2 activator	MBNL1 CUG block	Six1-Eya2 blk	CtBP-E1A inh
O=C(NC(c1ccc(Cl)cc1)c1cc(Cl)c2cccnc2c1O)c1cccnc1 (configuration not stated)	-1.2%	?	-17.2	-3.8
COc1cc(OC)cc(C2=Cc3ccc(OC)cc3C(CC(C)=O)N2c2ccc(-c3cccs3)cc2)c1 (configuration not stated)	nt	nt	20.5	29.3
O=[N+]([O-])c1ccc(Cl)cc1C=NNc1ccccn1	nt	nt	-4.2	6.0
O=C(O)c1cc2c(ncc3c(=O)n(-c4ccccc4)[nH]c32)s1	nt	nt	-74.8*	-68.4*
CCOc1ccc(-c2nnc3n2N=C(c2ccc(OC)cc2)CS3)cc1	-7.6%	2.8%	3.1	1.0
O=C(Nc1cccnc1)C1Cc2c(-c3ccc4c(c3)OCO4)ccnc2O1 (configuration not stated)	nt	nt	-8.8	0.7
CC(=O)Nc1ccc(-c2ccnc3c2CC(C)(C(=O)Nc2ccc(F)c(Cl)c2)O3)cc1 (configuration not stated)	nt	nt	-7.6	-21.7
c1ccc(-c2ccc(SCc3cccnc3)nn2)nc1	0.8%	-2.8%	-90.6*	-88.9*
Oc1c(Cl)c(Cl)c2ncccc2c1Cl	nt	nt	-14.1	-0.5
COC(=O)c1ccc2c(c1O)C(=O)c1ccccc1C2=O	-9.8%	?	?	?
CC1(OC(=O)C2CCCC2)C(=O)C=C2C=C(c3ccsc3)N(c3ccc(CO)cc3)C=C2C1=O (configuration not stated)	-7.4%[11.5 µM]	nt	nt	nt
O=c1cc(-c2ccccc2)[nH]n1-c1nc2ccccc2[nH]1	-5.0%	1.4%	-81.0*	-77.2*
CCOc1ccc(NC2=C(OC)C(=O)c3ccccc3C2=O)cc1	-6.8%	?	-74.9*	?
COc1cc(C=C2C(=O)C=CC2=O)ccc1O	nt	nt	-73.9*	7.4
COC(=O)[C@@]12C[C@@H](CC(=O)NCC3CCCCC3)C(=O)N(Cc3ccc4c(c3)OCO4)C1=CCC(C)(C)C2	nt	nt	-9.9	-12.9
COc1cc([N+](=O)[O-])cc(/C=N/NC(=O)c2cncc(Br)c2)c1O	1.0%	nt	-92.9*	-89.7*
CC(C)C(=O)NC(c1ccc(Cl)cc1Cl)c1ccc2cccnc2c1O (configuration not stated)	0.6%	25.0%	-14.3	nt
CCC(=O)NC(c1ccc(Cl)cc1Cl)c1ccc2cccnc2c1O (configuration not stated)	-5.0%	17.3%	-80.1*	?
COc1cccc(/C=N/NC(=O)c2[nH]c(C)c(C(=O)N/N=C/c3cccc(OC)c3O)c2C)c1O	3.4%	5.4%	-91.6*	-0.8
CC(C)COC(=O)N1CCCCC1c1cc(C(=O)NC(C)C)no1 (configuration not stated)	nt	nt	8.9	-8.1
CCCCCCCCN1C(=O)[C@H](CC(=O)NCc2ccc(C)o2)C[C@@]2(C(=O)OCC)CCC=C12	nt	nt	-5.1	2.8
Cc1cccnc1C(NC(=O)C1CCN(Cc2cn(C)c3ccccc23)CC1)c1ccc(Cl)cc1 (configuration not stated)	nt	nt	?	-28.8
COc1cccc(C(O)c2ncc(-c3cccc4ccccc34)[nH]2)c1 (configuration not stated)	nt	nt	-3.4	-23.8
COC(=O)C(C(=O)OC)C1c2ccccc2C=C(C)N1C(=O)OC (configuration not stated)	-4.6%[11.5 µM]	nt	nt	nt
COc1ccc(Cc2nnc(N/N=C/c3ccc(O)cc3O)[nH]c2=O)cc1OC	-5.1%	nt	-87.6*	-93.1*
SMILES	PKM2 activator	MBNL1 CUG block	Six1-Eya2 blk	CtBP-E1A inh
COc1cc(/C=N/Nc2nc3ccccc3o2)cc(OC)c1O	-0.2%	18.1%	-8.5	-24.0
N#C/C(=C\c1ccc(N2CCOCC2)o1)c1ccccc1	?	16.4%	-7.5	11.4
Cn1c(=O)n(C)c2cc(S(=O)(=O)Nc3cc(Cl)ccc3O)ccc21	12.6µM*	1.6%	-12.3	-6.1
O=C(Oc1ccccc1C(=O)Nc1ccccc1)c1ccc(Br)c([N+](=O)[O-])c1	15.7%	9.1%	-8.2	5.6
O=C(CNCc1ccccn1)Nc1cc(S(=O)(=O)N2CCCCC2)ccc1Cl	-0.6%	4.3%	-85.8*	-87.9*
Clc1cc2cccnc2c2ncccc12	nt	nt	-67.2*	-96.0*
CC(=O)Nc1ccc(C(=O)Nc2nc(-c3ccccn3)cs2)cc1	11.6%	14.0%	-81.4*	-90.9*
CCN1C(=O)N/C(=C/c2ccc(C)o2)C1=O	?	16.1%	-2.5	8.1
Cc1ccc(Nc2cc(=O)n(C)c(=O)[nH]2)cc1C	nt	nt	4.2	3.7
COc1ccc(NC(=O)N(C)C[C@H]2Oc3ccc(NC(=O)Cc4ccccc4)cc3C(=O)N([C@H](C)CO)C[C@@H]2C)cc1	nt	nt	-19.2	-9.0
O=C1c2ccccc2-c2onc3c(N4CCN(CCO)CC4)cc(N4CCN(C(=O)c5ccco5)CC4)c1c23	nt	?	?	-75.5*
COc1cc(Cc2nc3ccccc3n2C(C)c2nc3ccccc3[nH]2)cc(OC)c1 (configuration not stated)	nt	nt	-4.3	4.9
Cc1cccc(C)c1N1C(=O)c2ccccc2NC(=O)C1C(=O)NCCc1ccccc1F (configuration not stated)	nt	nt	1.8	3.8
O=C1c2cccc(O)c2C(=O)c2c(O)cccc21	3.9%	?	nt	nt
O=C(CN1C(=O)c2ccccc2C1=O)OCC(=O)c1ccc(F)cc1	nt	nt	4.7	2.3
C=CCNC(=O)c1cc([N+](=O)[O-])cc2c(=O)[nH]c(Nc3ccc(Cl)c(Cl)c3)nc12	1.2%	nt	nt	nt
COC(=O)[C@@H]1C[C@@]2(O)[C@H](O)[C@H](O)[C@H](O)C[C@H]2N1Cc1ccc(N2CCN(C)CC2)cc1	0.5%	nt	nt	nt
COc1ccc(NC(=O)Nc2ccc3c(c2)C(=O)N([C@H](C)CO)C[C@H](C)[C@@H](CN(C)C(=O)Nc2ccccc2)O3)cc1	nt	nt	?	-67.1*
CCOc1ccccc1N1CCN(C/C=C/c2ccc(N(C)C)cc2)CC1	3.1%	-2.0%	-76.5*	?
CCCCC[C@H](C)N1C[C@@H](COCc2ccccc2)Oc2cc(N3CCC[C@@H]3COC)ccc2S1(=O)=O	nt	nt	-2.5	0.0
CC(C)CCNc1ncnc2c1nnn2Cc1ccccc1	0.4%	-0.9%	6.1	1.7
Cn1c(=O)n(C)c2cc(S(=O)(=O)Nc3ccccc3)ccc21	3.98µM*	-3.4%	-0.6	-1.7
Cc1ccc(C(=O)NCCN2CCC(n3c(=O)[nH]c4ccccc43)CC2)cc1	nt	nt	-4.9	2.6
CCOc1cc(/C=C2/C(=O)ON=C2C)ccc1OCc1ccccc1F	15.8µM*	-3.1%	-0.2	-4.6
COc1cc(C2=NOC(C(=O)Nc3cc(C)on3)C2)cc(OC)c1OC (configuration not stated)	1.6%	1.0%	-2.7	nt
SMILES	PKM2 activator	MBNL1 CUG block	Six1-Eya2 blk	CtBP-E1A inh
COc1cc(OC)c(OC)cc1/C=N/NC(=O)c1ccc(=O)n(C)c1	1.6%	nt	-2.9	-0.6
CCCn1c(-c2ccc(F)cc2)nc2c(NCCCN(CCO)CCO)nc(C)nc21	-0.2%	nt	nt	nt
Cc1cccc(Cn2c(SCC(=O)Nc3ccccc3)nc3c2c(=O)[nH]c(=O)n3C)c1	1.41µM*	?	-1.1	-5.0
O=C(Cn1c(=O)c2sccc2n(Cc2ccc([N+](=O)[O-])cc2)c1=O)NCCc1ccccc1	8.2%	14.2%	?	-88.7*
O=C(CN1C(=O)C2CCCCC2C1=O)Nc1nc(-c2ccccn2)cs1 (configuration not stated)	3.6%	0.1%	-84.4*	-84.4*
COc1ccc(-c2nc3c(c4c2C[C@H](c2ccccc2)OC4)CN(S(=O)(=O)c2ccc4c(c2)OCCN4C)CC3)c(C)c1	-5.7%[11.5 µM]	nt	nt	nt
